In PubChem BioAssay (NCATS):
Results filed as inconclusive are left out. Activity calls are given as the source filed them. Calls follow the shape of the dose curve; as a rule, active = well fitted cell-killing curve with a large enough effect; inconclusive = small, poorly fitted or top-dose-only effect; inactive = no such curve, though single readings can be large or run the other way.

assay: qHTS of pediatric cancer cell lines to identify multiple opportunities for drug repurposing: Primary screen for A673 cells (AID 1347092); settings: A673 Ewing sarcoma viability, CellTiter-Glo ATP luminescence, 48 h; series mostly up to 46 µM; also: nearly all actives have a fitted effect of over 45% in size
Source text: Drug repurposing or repositioning has been offered as a strategy for drug development in oncology programs. This approach has special potential for childhood cancers and other rare or orphan diseases, where the expected return on new drug development has been a disincentive to pharmaceuticals. […] In this project we exploit the poly-pharmacology of drugs to discover new indications via phenotypic screening of a panel of 19 well-characterized cell lines derived from solid tumors seen in children and adolescents. The goal is to identify approved drugs with previously unrecognized anticancer properties that has the potential to reveal new mechanisms and biological processes involved in carcinogenesis or drug resistance. We employed a titration-based paradigm (quantitative high-throughput screening or qHTS), where all compounds were tested at multiple concentrations for their effect on cell viability. Concentration-response curves (CRCs) were derived directly from the primary screen, and both potency and efficacy values were used to identify compounds with robust bioactivity profiles. We screened the NIH Chemical Genomics Center (NCGC) Pharmaceutical Collection (NPC) and Mechanism Interrogation Plate (MIPE) small molecule collections of approved and investigational compounds against these cell lines; and measured metabolically active cells after 48 hours of compound treatment as a proxy for cell viability. […] Assay Submitter: Nathalia J. Martinez, National Center for Advancing Translational Sciences, National Institutes of Health, Rockville, MD, USA; email: natalia.martinez@nih.gov. Shen, M et al. Quantitative high-throughput phenotypic screening of pediatric cancer cell lines identifies multiple opportunities for drug repurposing. Oncotarget 2017 Dec 19;9(4):4758-4772. PMID 29435139.
The cells were obtained from University of North Carolina (UNC), Pediatric Preclinical Testing Program (PPT), and Coriell Institute (CI). qHTS cell viability assay: Cells were assayed in growth media at a density of 500-1,000 cells/well. Five microliters of cells were dispensed into 1,536-well, white, solid-bottom, TC-treated plates (Greiner Bio One) using a multidrop dispenser and incubated at 37 degrees C, 5% CO2, under a humidified atmosphere for 5 hours. Twenty-three nanoliters of compounds and controls (neutral control DMSO or positive control bortezomib at final concentration of 2.3 uM) were subsequently transferred by Kalypsys pintool. For primary screens, the MIPE collection was tested at 11-point dilutions (final concentrations range from 0.78 nM to 46 µM) and the NPC collection at 8-point dilutions (final concentrations range from 0.59 nM to 46 µM). Compounds tested in follow-up screens were assayed at 11-point dilutions. Cells were incubated for 48 hours, followed by addition of 3 uL of CellTiter-Glo (Promega). After a 15min incubation at room temperature, samples were analyzed for luminescence intensity using a ViewLux High-throughput CCD imager equipped with clear filters.
Potency is read from the fitted curve at half-maximal effect.

SMILES	Potency
CCC=CC[C@H]1C(=O)CC[C@@H]1CC(=O)OC	inactive
NC(N)=Nc1nc(CSCCC(N)=NS(N)(=O)=O)cs1	11.8 µM (active)
CNC(=O)[C@H](CC1=CN=C2C=CCC=C12)NC(=O)[C@@H](CC(=O)NO)CC(C)C	0.0469 µM (active)
N=C1SC(=Cc2ccc(-c3ccc4c(c3)C(=O)NC4=O)o2)C(=O)N1c1ccc(Br)cc1	inactive
CCCCC(F)(F)[C@@]1(O)CC[C@H]2[C@H](CC(=O)[C@@H]2CCCCCCC(=O)O)O1	inactive
CN(C)CCOc1cc(-c2cn[nH]c2)ccc1NC(=O)C1COc2ccccc2O1 (stereo not given)	18.7 µM (active)
CCOC(=O)N1CCN([N+]([O-])=NOc2cc(ON=[N+]([O-])N3CCN(C(=O)OCC)CC3)c([N+](=O)[O-])cc2[N+](=O)[O-])CC1	inactive
CC(C)(F)C[C@H](N[C@@H](c1ccc(-c2ccc(S(C)(=O)=O)cc2)cc1)C(F)(F)F)C(=O)NC1(C#N)CC1	inactive
CC(C)CNc1ccnc(NCc2csc(-c3ccccc3)n2)n1	11.8 µM (active)
OC1CCC(Nc2ncc3nc(Nc4c(F)cc(F)cc4F)n([C@@H]4CCOC4)c3n2)CC1 (stereo not given in full)	9.35 µM (active)
N#CC(c1ccnc(NCCc2cccnc2)n1)c1nc2ccccc2s1 (stereo not given)	4.69 µM (active)
CN1[C@H]2CC[C@H]1CC(OC(=O)c1c[nH]c3ccccc13)C2 (stereo not given in full)	inactive
O=C1Nc2ccc(I)cc2C1=Cc1cc(Br)c(O)c(Br)c1	14.8 µM (active)
COc1ccc2c(c1)CC[C@H]1[C@@H]2CC[C@]2(C)[C@@H](NCCCCCCN3C(=O)C=CC3=O)CC[C@H]12	inactive
CCNC(=O)[C@H]1O[C@@H](n2cnc3c(N)nc(NCCc4ccc(CCC(=O)O)cc4)nc32)[C@H](O)[C@H]1O	inactive
COc1c(C)cnc(Cn2cnc3c(Cl)nc(N)nc32)c1C	0.235 µM (active)
CN(C)c1nc(Cc2ccc(NC(=O)c3ccc(C(F)(F)F)cc3)cc2)nc(N(C)C)c1CC(=O)O	inactive
C[C@@H](N)c1ccc(C(=O)Nc2ccnc3[nH]ccc23)cc1	9.35 µM (active)
CN(C)CCOc1ccc(-c2nc(-c3ccc4c(c3)CCC4=NO)c(-c3ccncc3)[nH]2)cc1	18.7 µM (active)
CN(C)CC[C@H](CSc1ccccc1)Nc1ccc(S(=O)(=O)NC(=O)c2ccc(N3CCN(Cc4ccccc4-c4ccc(Cl)cc4)CC3)cc2)cc1[N+](=O)[O-]	3.72 µM (active)

SMILES	Potency
C[C@H](c1ccc(F)cc1CCCC(=O)O)N(c1cc(F)ccc1F)S(=O)(=O)c1ccc(Cl)cc1	18.7 µM (active)
COc1ccc(-c2ccc3ncc4c(c3c2)n(-c2ccc(N3CCNCC3)c(C(F)(F)F)c2)c(=O)n4C)cn1	0.372 µM (active)
CN1CCN(c2cccc(Nc3nc4c(-c5ccc(S(C)(=O)=O)cc5)cccn4n3)c2)CC1	9.35 µM (active)
CCCCCOC(=O)Nc1nc(=O)n([C@@H]2O[C@H](C)[C@@H](O)C2O)cc1F (stereo not given in full)	inactive
CC(NCCc1ccc(O)cc1)C(O)c1ccc(O)cc1 (stereo not given)	inactive
Cc1ccccc1-n1c(Cn2nc(-c3cccc(O)c3)c3c(N)ncnc32)nc2cccc(C)c2c1=O	0.0047 µM (active)
CS(=O)(=O)c1ccc(C2=C(c3ccccc3)C(=O)OC2)cc1	inactive
Nc1[nH]nc2nnc(-c3c(-c4ccccc4)nn4ccccc34)cc12	1.48 µM (active)
CCOC(=O)[C@H]1O[C@H]1C(=O)N[C@@H](CC(C)C)C(=O)NCCC(C)C	18.7 µM (active)
CC[C@H](NC(=O)[C@H](C)NC)C(=O)N1C[C@@H](O)C[C@H]1Cc1c(-c2[nH]c3cc(F)ccc3c2C[C@H]2C[C@H](O)CN2C(=O)[C@H](CC)NC(=O)[C@H](C)NC)[nH]c2cc(F)ccc12	0.0118 µM (active)
O=C(CC12CC3CC(CC(C3)C1)C2)Nc1cccc2nc(NCCNCCO)ccc12	18.7 µM (active)
CC(C)C[C@H](NC(=O)c1cc2ccccc2s1)C(=O)N1CCN(C(=O)[C@H](CO)NS(=O)(=O)c2ccc(Cl)cc2Cl)CC1	23.5 µM (active)
CC[C@H](C)n1cc(C)c2c(C(=O)NCc3c(C)cc(C)[nH]c3=O)cc(-c3ccc(N4CCNCC4)nc3)cc21	1.48 µM (active)
CCOC(=O)[C@H](CCc1ccccc1)N[C@@H](C)C(=O)N1CCCC1C(=O)O (stereo not given in full)	18.7 µM (active)
NC1(C(=O)N[C@@H](CCO)c2ccc(Cl)cc2)CCN(c2ncnc3[nH]ccc23)CC1	18.7 µM (active)
CNc1nc(Nc2ccc(C(=O)N3CCOCC3)cc2OC)ncc1Cl	inactive
CN(C)CCN(C)C(=O)c1ccc(NC(=O)Nc2ccc(-c3nc(N4CCOCC4)c4ccn(CC(F)(F)F)c4n3)cc2)cc1	2.96 µM (active)
Cc1cnc(Nc2cccc(CN3CCOCC3)c2)nc1Nc1cccc(S(=O)(=O)NC(C)(C)C)c1	5.9 µM (active)
CCc1cccc(CC)c1NC(=O)N1Cc2[nH]nc(NC(=O)c3ccc(N4CCN(C)CC4)cc3)c2C1	14.8 µM (active)
CC(C)=CCCC(C)=CCCC(C)=CCCC(C)=CCCC(C)=CCCC(C)=CCCC(C)=CCCC(C)=CCCC(C)=CCO	inactive
